Most compounds without a hit are left out; they make up all but 3.8% or so of the library.
A549 viability = Nrf2 qHTS screen for inhibitors: counterscreen for cytotoxicity | Potency, µM (series often up to 46 µM), for the others: top-dose activity change, negative = cytotoxicity, actives largely listed as inhibitors | 0.16% of 390,000 active | A549 ARE-Fluc cells, CellTiter-Fluor viability, 18-24 h; note: % is set by controls: 0 for no effect and ±100 for the full control effect
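Cytotoxicity counterscreen: CellTiter-Fluor fluorescence was measured in A549 ARE_Fluc cells after 18-24 h of compound exposure in a concentration series. The subsequent BugLite luminescent read reports ARE-luciferase activity.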
mIDH1 inhibitor = qHTS for Inhibitors of mutant isocitrate dehydrogenase 1 (IDH1): qHTS | IDH1-R132H enzyme, NADPH consumption, diaphorase/resazurin fluorescence | AID 602179, 2012 | Isocitrate dehydrogenase [NADP] cytoplasmic (Homo sapiens), O75874 | 0.093% of 390,000 active | Potency, µM (doses to about 76.6 µM), inactives show at the highest dose activity change, negative = inhibition, most hits filed as inhibitors; note: % is set by controls: 0 for no effect and ±100 for the full control effect; nearly all actives have a fitted effect of over 65% in size
Target sequence (O75874 whole entry R132H, stated change not applied): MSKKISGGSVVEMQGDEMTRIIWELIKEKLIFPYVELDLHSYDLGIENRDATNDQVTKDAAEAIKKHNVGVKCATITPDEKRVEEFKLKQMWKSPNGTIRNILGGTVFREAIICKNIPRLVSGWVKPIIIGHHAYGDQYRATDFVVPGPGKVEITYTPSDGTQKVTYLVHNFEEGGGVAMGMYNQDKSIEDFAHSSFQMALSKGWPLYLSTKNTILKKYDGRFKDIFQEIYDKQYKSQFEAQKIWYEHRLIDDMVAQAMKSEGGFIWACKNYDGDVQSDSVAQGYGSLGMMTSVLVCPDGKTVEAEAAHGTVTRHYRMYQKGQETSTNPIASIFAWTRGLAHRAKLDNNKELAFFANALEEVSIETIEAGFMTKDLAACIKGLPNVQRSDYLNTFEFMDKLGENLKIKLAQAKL
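IDH1-R132H (0.5 ug/mL) preincubated 30 min with compound, then NADPH (0.016 mM) and alpha-KG (2 mM) added; 80 min at RT, pH 7.5. Remaining NADPH coupled via diaphorase/resazurin to fluorescence (540/590 nm); concentration-response curves normalized to no-enzyme control.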
Nrf2 activator = qHTS of Nrf2 Activators; 0.31% of 410,000 active; AID 624171, 2012; AREc32 ARE-luciferase reporter (MCF7-derived line), luminescence, 24 h; Potency, µM (highest dose often 46.1 µM), without a hit: at the top dose activation, most hits filed as activators; note: % of control where 0% means no effect; nearly all actives have a fitted effect of over 65% in size
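For detection, Steady-Glo was added and plates sat 30 min at RT; before that, AREc32_Fluc cells grown overnight in OPTI-MEM/5% FBS had been treated with 23 nL compound for 24 hr at 37 deg C.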
Nrf2 block = Nrf2 qHTS screen for inhibitors | AID 504444, 2011 | 2.1% of 360,000 active | A549 ARE-Fluc reporter, luciferase luminescence, 18-24 h | Potency, µM (doses to about 46 µM), inactives show at the top dose activity change, negative = inhibition, hits mostly inhibitors; note: % is set by controls: 0 for no effect and ±100 for the full control effect; nearly all actives have a fitted effect of over 60% in size
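Nrf2 function is reported as luminescence of an ARE-controlled luciferase in A549 cells. Compounds were tested at several concentrations, and a CellTiter-Fluor read on the same wells flagged cytotoxicity.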
ELG1 DNA repair = qHTS screen for small molecules that inhibit ELG1-dependent DNA repair in human embryonic kidney (HEK293T) cells expressing luciferase-tagged ELG1. HEK293T ELG1-luciferase reporter, luminescence, 16 h; DNA damage induced by 5-fluorouridine. Potency, µM (series often up to 46.1 µM), for the others: top-dose activity change, negative = inhibition, hits mostly inhibitors. 2.3% of 330,000 active. AID 504467, 2011; note: % is set by controls: 0 for no effect and ±100 for the full control effect; nearly all actives have a fitted effect of over 55% in size
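Step one: seed 2,000 cells per well. Step two: pin-transfer compound or DMSO alongside 5-fluorouridine. Step three: incubate 16 hr, 37 °C, 5% CO2. Step four: add ONE-Glo, wait 30 min, read luminescence.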
Numbers without * were called inactive. Calls come from the whole dose curve; as a rule, active = well fitted curve in the direction sought with a large enough effect; inconclusive = small, poorly fitted or top-dose-only effect, or another doubt; inactive = no such curve, though single readings can be large; an effect the other way counts as inactive or inconclusive. Potency is the fitted concentration of half-maximal effect.

Screening CCOC(=O)C1CCN(c2ncnc3c2cnn3-c2ccc(Cl)cc2)CC1 returned A549 viability -0.5%, mIDH1 inhibitor 1.4%, Nrf2 activator -1.7%, Nrf2 block 2.91µM* and ELG1 DNA repair inconclusive.
CCOC(=O)N1CCN(C(=O)c2ccc(CSc3ccc(Cl)cc3)cc2)CC1 was read as A549 viability -24.1%, mIDH1 inhibitor 0.2%, Nrf2 activator 5.2%, Nrf2 block 18.4µM* and ELG1 DNA repair inconclusive.
Screening CC(=O)n1c2ccccc2c2ccccc21 returned A549 viability 2.0%, mIDH1 inhibitor 10.4%, Nrf2 activator -0.7%, Nrf2 block 6.9% and ELG1 DNA repair -27.6%.
COc1c(C(=O)NNC(=O)c2ccccc2Cl)csc1Br was read as A549 viability 1.1%, mIDH1 inhibitor -5.1%, Nrf2 activator 1.8%, Nrf2 block inconclusive and ELG1 DNA repair inconclusive.
Cc1ccc(NC(=O)c2nc[nH]c2C(=O)NCCCCCNC(=O)OC(C)(C)C)cc1 was read as A549 viability inconclusive, mIDH1 inhibitor 8.6%, Nrf2 activator -5.1%, Nrf2 block inconclusive and ELG1 DNA repair 23.1µM*.
For Cc1nc2cc(-c3ccccc3)sc2c(=O)n1N the results were A549 viability -0.5%, mIDH1 inhibitor -1.3%, Nrf2 activator -0.2%, Nrf2 block 4.11µM* and ELG1 DNA repair inconclusive.
For CN(C(=O)c1nn(C)c2c1COc1ccccc1-2)c1cccc(C(F)(F)F)c1 the results were A549 viability -0.1%, mIDH1 inhibitor 31.3%, Nrf2 activator 0.7% and Nrf2 block 18.2%.
CCOC(=O)c1ccc(NC(=S)N2CCSC2c2ccc(Cl)cc2)cc1 (stereo not given) was read as A549 viability inconclusive, mIDH1 inhibitor -4.1%, Nrf2 activator 3.1%, Nrf2 block 20.6µM* and ELG1 DNA repair 10.3%.
CCOCCCNC(=O)Cn1ncc2c([nH]c3ccccc32)c1=O was read as A549 viability -0.2%, mIDH1 inhibitor -7.0%, Nrf2 activator 0.1% and Nrf2 block inconclusive.
O=C(Nc1cccc(Cl)c1)c1cccc(Oc2ccc([N+](=O)[O-])cc2Cl)c1 was read as A549 viability -24.8%, mIDH1 inhibitor 5.6%, Nrf2 activator -0.5%, Nrf2 block 20.6µM* and ELG1 DNA repair inconclusive.
Screening C=CCOc1cccc(/C=C2\C(=O)N(Cc3ccc(C)cc3)C(C)=C2C(=O)OC)c1 returned A549 viability 7.5%, mIDH1 inhibitor 9.1%, Nrf2 activator 4.4%, Nrf2 block inconclusive and ELG1 DNA repair inconclusive.
CC1CCCC(NC(=O)COC(=O)/C=C/c2ccc(S(=O)(=O)N3CCOCC3)cc2)C1C (stereo not given) was read as A549 viability 1.7%, mIDH1 inhibitor -11.1%, Nrf2 activator 0.3%, Nrf2 block 4.5% and ELG1 DNA repair -0.6%.
For COC(=O)N(C)C[C@H]1OCc2cn(nn2)CCCC(=O)N([C@@H](C)CO)C[C@@H]1C the results were Nrf2 activator -1.0%.
For COc1ccc(N2CCN(Cc3nc(N)nc(Nc4ccc(C)c(Cl)c4)n3)CC2)cc1 the results were A549 viability -21.4%, mIDH1 inhibitor 6.1%, Nrf2 activator 5.7%, Nrf2 block inconclusive and ELG1 DNA repair 13µM*.
Cc1ccc(CNC(=O)C(C(C)C)N2Cc3ccccc3C2=O)cc1 (stereo not given) was read as A549 viability 7.3%, mIDH1 inhibitor 7.8%, Nrf2 activator -0.3% and Nrf2 block -9.8%.
`CCOC(=O)/C(=C/C=C1\Sc2cc(C)c(C)cc2N1CC)C(C)=O` gave A549 viability inconclusive, mIDH1 inhibitor -10.1%, Nrf2 activator 1.5%, Nrf2 block inconclusive and ELG1 DNA repair inconclusive.
`NS(=O)(=O)c1ccc(NC(=O)/C=C/c2ccccc2[N+](=O)[O-])cc1` gave A549 viability -3.4%, mIDH1 inhibitor -7.0%, Nrf2 activator inconclusive, Nrf2 block -16.3% and ELG1 DNA repair -1.3%.

Source: PubChem BioAssay (National Center for Advancing Translational Sciences (NCATS))
